For one assay, the system named is T1, HASPIN.
T1 construct: gene GSG2

In a further assay the test system is T2, IKK-beta.
T2 construct: gene IKBKB

The test system of another assay is T3, IKK-epsilon.
T3 construct: gene IKBKE

The structures appear in SMILES notation.
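Also: kd values determined as follow-up on hits from a single-replicate KINOMEscan panel screen.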

As a reminder, the Kd is the constant that tells how readily two partners part at equilibrium. As to `CC(C)c1cc(-c2ccc3c(N)n[nH]c3c2)nc(N)n1` [GSK2250882], binding in the assay on HASPIN was characterised by a dissociation constant (Kd) of 0.2 µM.

Consider `COc1cccc(NC(=O)Nc2ccc(C)c(-c3ccc(C(=O)Nc4ccncc4)cc3)c2)c1` [GSK1398474], for which the dissociation constant Kd in the assay on IKK-beta is > 10 µM.

`FC(F)(F)c1ccccc1-c1cc(-c2c[nH]nc2-c2ccccn2)ccn1` [GW679396]: in the assay on IKK-epsilon, the Kd is > 10 µM.

As to `COc1ccc(Nc2nccc(N3CCC(NC(=O)C(C)c4ccc(Cl)cc4)CC3)n2)cc1` (centres unmarked) [GSK1379812], the Kd with IKK-epsilon is > 10 µM.

Turning to `Cl.Cl.Cl.N#Cc1ccc(CCNc2nccc(-c3cccc(CN4CCNCC4)c3)n2)cc1` [GSK2137462], in the assay on INSR, the Kd is > 10 µM.
